Experiment [1] is described as follows: ATG_NFI_CIS: Attagene CIS-FACTORIAL HepG2 Assay for human Nuclear Factor I (NFI) (AID 2282989). As to conditions: HepG2 cis-regulatory reporter, NFI response element transcription; actives raise or lower the signal. The gist of the method: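 HepG2 cells transiently transfected with cis-element-driven multiplexed reporter transcription units, dosed for 24 h. Reporter mRNA quantified by RT-PCR, fluorescent labelling, HpaI digestion and capillary electrophoresis; bidirectional fit versus DMSO baseline.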

In experiment [2] the target is Myc proto-oncogene protein (Homo sapiens) (UniProt P01106). Put plainly: ATG_Myc_CIS: Attagene CIS-FACTORIAL HepG2 Assay for human Myelocytomatosis (Myc) Proto-Oncogene Transcription Factor (AID 2282990). The settings on record: HepG2, Attagene cis-reporter transcription factor activity; actives raise or lower the signal. An outline of the steps: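 Read-out: fluorescent reporter mRNA fragments resolved by capillary electrophoresis after RT-PCR. Human HepG2 liver cells carried transfected cis-element reporter units and were dosed for 24 h. Gain or loss of signal fitted relative to DMSO baseline.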

Experiment [3] in a line: ATG_NF_kB_CIS: Attagene CIS-FACTORIAL HepG2 Assay for human Nuclear Factor Kappa B (NF-kB) (AID 2282991). As to conditions: HepG2 Attagene cis-factorial NF-kB reporter mRNA; actives raise or lower the signal. An outline of the steps: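 DMSO served as negative control and baseline for bidirectional curve fitting. Transiently transfected HepG2 cells were dosed for 24 h, then reporter transcripts were measured by RT-PCR with capillary electrophoresis detection.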

Experiment [4] can be described thus: ATG_Oct_MLP_CIS: Attagene CIS-FACTORIAL HepG2 Assay for human Octamer-Binding Transcription Factor (Oct) (AID 2282993). The settings on record: HepG2 Attagene cis-factorial Oct reporter, mRNA; actives raise or lower the signal. An outline of the steps: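 HepG2 cells transiently transfected with cis-promoter-driven multiplexed reporter transcription units, dosed for 24 h. Reporter mRNA quantified by RT-PCR, fluorescent labelling, HpaI digestion and capillary electrophoresis; bidirectional fits versus DMSO baseline.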

Experiment [5] concerns the target Cellular tumor antigen p53 (Homo sapiens) (UniProt P04637). As to the kind of experiment: ATG_p53_CIS: Attagene CIS-FACTORIAL HepG2 Assay for human p53 Transcription Factor (AID 2282994). As to conditions: HepG2 p53 cis-element reporter, Attagene mRNA; actives raise or lower the signal. An outline of the steps:
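Endogenous p53 activity read in transiently transfected HepG2 from a cis-element-driven reporter transcript after 24 h exposure. RNA reverse-transcribed, PCR-amplified, fluorescently labelled and sized by capillary electrophoresis; gain or loss fitted against DMSO baseline.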

The nature of experiment [6]: BSK_3C_TissueFactor: BioMAP Diversity Plus: 3C Assay for Tissue Factor Biomarker Activity (AID 2282997). As to conditions: BioMAP 3C HUVEC, tissue factor biomarker readout; actives raise or lower the signal. The gist of the method: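 Tissue Factor measured by ELISA, 24 h after treatment of primary HUVEC in the BioMAP 3C setting.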
Experiment [7] is described as follows: BSK_3C_uPAR: BioMAP Diversity Plus: 3C Assay for Urokinase-type plasminogen activator receptor (uPAR) Biomarker Activity (AID 2282998). As to conditions: BioMAP 3C HUVEC, uPAR biomarker ELISA; actives raise or lower the signal. The gist of the method: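 Human umbilical vein endothelial primary cells were exposed to test chemical for 24 h. Cell-surface uPAR was then quantified by ELISA, and responses were fitted bidirectionally against DMSO as negative control and baseline.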

The nature of experiment [8]: BSK_3C_VCAM1: BioMAP Diversity Plus: 3C Assay for Vascular cell adhesion molecule 1 (VCAM1) Biomarker Activity (AID 2282999). As to conditions: BioMAP 3C HUVEC, VCAM1 ELISA, cytokine-stimulated; actives raise or lower the signal. The gist of the method:
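HUVEC primary cells, 24 h compound exposure; VCAM-1 by ELISA; gain/loss of signal fitted bidirectionally vs DMSO baseline.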

Experiment [9] can be described thus: BSK_4H_Eotaxin3: BioMAP Diversity Plus: 4H Assay for Eotaxin 3 Biomarker Activity (AID 2283000).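 For outcome: CCL26 protein level quantified by ELISA in parallel with SRB cytotoxicity check.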 The settings on record: primary human endothelial cells (HUVEC); actives raise or lower the signal. The gist of the method: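 Eotaxin-3 (CCL26) levels were measured by ELISA in HUVEC primary cultures 24 h post-dosing. Gain or loss of signal was fitted in both directions, with DMSO serving as baseline and negative control.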

Experiment [10] deals with human Peroxisome Proliferator-activated Receptor alpha (PPARa), PPARA (gene 5465) (UniProt Q07869). As to the kind of experiment: ATG_PPARa_TRANS: Attagene TRANS-FACTORIAL HepG2 Assay for human Peroxisome Proliferator-activated Receptor alpha (PPARa) (AID 2283001; active = hit-call score of the fitted dose curve at least 0.9, where 1 is the maximum). An outline of the steps: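 HepG2, transient MRTU transfection, 24 h treatment. RT-PCR → FAM labelling → capillary electrophoresis. Fit vs DMSO, positive direction.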

Read-out in experiment [11]: Intercellular Adhesion Molecule 1 (ICAM1), ICAM1 (gene 3383)
As to the kind of experiment: BSK_3C_ICAM1: BioMAP Diversity Plus: 3C Assay for Intercellular Adhesion Molecule 1 (ICAM1) Biomarker Activity (AID 2283003). As to conditions: primary human endothelial cells (HUVEC); actives raise or lower the signal. An outline of the steps: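 ELISA readout of ICAM1 in human umbilical vein endothelial cells in the 3C system, taken 24 h post-dose. Gain or loss of signal versus DMSO was fitted in both directions, with SRB total-protein staining run in parallel.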

Experiment [12] concerns the target human Retinoic Acid Receptor beta (RARb), RARB (gene 5915) (UniProt P10826). As to the kind of experiment: ATG_RARb_TRANS: Attagene TRANS-FACTORIAL HepG2 Assay for human Retinoic Acid Receptor beta (AID 2283004; active = hit-call score of the fitted dose curve at least 0.9, where 1 is the maximum). The gist of the method:
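HepG2 cells were transiently transfected with GAL4-UAS reporter units that report activity of exogenous chimeric NR-Gal4 proteins, then exposed to compound for 24 h. Reporter mRNA was quantified by RT-PCR with capillary electrophoresis fluorescence, as gain of signal over DMSO.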

For experiment [13], the target named is Retinoic acid receptor alpha (Homo sapiens) (UniProt P10276). Put plainly: ATG_RARa_TRANS: Attagene TRANS-FACTORIAL HepG2 Assay for human Retinoic Acid Receptor alpha (RARa) (AID 2283005; active = hit-call score of the fitted dose curve at least 0.9, where 1 is the maximum). An outline of the steps:
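HepG2 transiently transfected with multiplex GAL4-UAS reporter units including a human RARa–GAL4 chimera; 24 h compound exposure. Reporter mRNA quantified by RT-PCR, 6-FAM labeling and capillary electrophoresis; gain of signal versus DMSO.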

The nature of experiment [14]: BSK_3C_Proliferation: Cell Proliferation Assessment in the BioMAP Diversity Plus: 3C Assay (AID 2283006).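 For AC50: potency may reflect either rise or fall in cell number versus DMSO.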 As to conditions: primary human endothelial cells (HUVEC). An outline of the steps: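 Proliferation as total protein: sulforhodamine B (0.1%) stain of TCA-fixed subconfluent human umbilical vein endothelial cells, absorbance 560 nm, 48 h after dosing. Activity fitted in both directions against DMSO baseline.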

The target in experiment [15] is Nuclear receptor subfamily 1 group I member 2 (Homo sapiens) (UniProt O75469). As to the kind of experiment: ATG_PXR_TRANS: Attagene TRANS-FACTORIAL HepG2 Assay for human Pregnane X Receptor (PXR) (AID 2283008; active = hit-call score of the fitted dose curve at least 0.9, where 1 is the maximum). An outline of the steps:
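Transactivation by exogenous PXR–GAL4 fusion measured as reporter transcript induction after 24 h compound treatment of transfected human HepG2 cells. Read-out via RT-PCR and capillary electrophoresis of labelled fragments, fitted upward relative to DMSO.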

For experiment [16], the target named is human Retinoic Acid Receptor gamma (RARg), RARG (gene 5916) (UniProt P13631). Put plainly: ATG_RARg_TRANS: Attagene TRANS-FACTORIAL HepG2 Assay for human Retinoic Acid Receptor gamma (RARg) (AID 2283009; active = hit-call score of the fitted dose curve at least 0.9, where 1 is the maximum). An outline of the steps:
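Transactivation of exogenous RARg-Gal4 fusion measured as reporter transcript induction after 24 h in transfected HepG2 cells. RNA reverse-transcribed, amplified, fluorescently labeled and resolved by capillary electrophoresis; increase relative to DMSO.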

Experiment [17] addresses human RAR-related Orphan Receptor beta (RORb), RORB (gene 6096) (UniProt Q92753). As to the kind of experiment: ATG_RORb_TRANS: Attagene TRANS-FACTORIAL HepG2 Assay for human RAR-related Orphan Receptor beta (RORb) (AID 2283010; active = hit-call score of the fitted dose curve at least 0.9, where 1 is the maximum). The gist of the method:
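Read-out is reporter mRNA induction, quantified by RT-PCR with fluorescent capillary electrophoresis, 24 h post-dose in transiently transfected HepG2 expressing exogenous NR-Gal4 chimera. Activity fitted upward versus DMSO.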

Experiment [18] concerns the target human Peroxisome Proliferator-activated Receptor delta (PPARd), PPARD (gene 5467) (UniProt Q03181). As to the kind of experiment: ATG_PPARd_TRANS: Attagene TRANS-FACTORIAL HepG2 Assay for human Peroxisome Proliferator-activated Receptor delta (PPARd) (AID 2283002; active = hit-call score of the fitted dose curve at least 0.9, where 1 is the maximum). An outline of the steps: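 Read-out: reporter mRNA induction, quantified by fluorescent RT-PCR products resolved by capillary electrophoresis. Human HepG2 liver cells carried transiently transfected Gal4-UAS reporter constructs with chimeric NR-Gal4 fusions. Cells were dosed for 24 h; DMSO served as baseline.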

Experiment [19] has as its target Peroxisome proliferator-activated receptor gamma (Homo sapiens) (UniProt P37231). Put plainly: ATG_PPARg_TRANS: Attagene TRANS-FACTORIAL HepG2 Assay for human Peroxisome Proliferator-activated Receptor-gamma (PPARg) (AID 2283007; active = hit-call score of the fitted dose curve at least 0.9, where 1 is the maximum). An outline of the steps:
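Chimeric NR-Gal4 transactivation is measured in transiently transfected HepG2 cells by reporter mRNA induction at 24 h. Detection uses RT-PCR with fluorescent labelling and capillary electrophoresis; DMSO defines baseline.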

Experiment [20] in a line: ATG_NRF2_ARE_CIS: Attagene CIS-FACTORIAL HepG2 Assay for human Nuclear Factor Erythroid 2 Related Factor 2 (NFR2) response to Antioxidant Response Elements (ARE) (AID 2282992). As to conditions: HepG2 Attagene ARE/NRF2 reporter, transcription factor activity; actives raise or lower the signal. An outline of the steps: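 Endogenous transcription factor activity read out as reporter transcript levels (RT-PCR plus capillary electrophoresis, fluorescence) in transiently transfected HepG2 cells. Measured at 24 h after dosing; gain or loss of signal fitted versus DMSO.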

Results filed as inconclusive are left out. Calls of active or inactive are those of the source. Rule for the calls, unless noted: active = hit-call score of the fitted dose curve at least 0.9, where 1 is the maximum; inactive = score below 0.9.

Chain of human Retinoic Acid Receptor gamma (RARg), RARG (gene 5916) (P13631 whole entry, looked up, the tested form may be a part): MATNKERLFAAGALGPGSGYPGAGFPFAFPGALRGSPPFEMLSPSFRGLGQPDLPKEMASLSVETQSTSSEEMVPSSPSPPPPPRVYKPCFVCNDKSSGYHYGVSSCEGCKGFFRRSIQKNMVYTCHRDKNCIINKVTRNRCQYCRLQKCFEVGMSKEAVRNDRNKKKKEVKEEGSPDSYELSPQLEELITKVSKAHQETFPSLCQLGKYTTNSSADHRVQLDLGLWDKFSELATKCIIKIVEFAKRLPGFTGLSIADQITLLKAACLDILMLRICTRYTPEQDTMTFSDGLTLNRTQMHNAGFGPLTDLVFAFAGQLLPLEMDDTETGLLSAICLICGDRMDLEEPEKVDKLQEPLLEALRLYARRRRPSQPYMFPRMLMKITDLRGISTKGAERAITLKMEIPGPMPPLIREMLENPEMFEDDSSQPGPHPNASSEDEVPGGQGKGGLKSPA
Chain of Nuclear receptor subfamily 1 group I member 2 (Homo sapiens) (O75469 whole entry, looked up, the tested form may be a part): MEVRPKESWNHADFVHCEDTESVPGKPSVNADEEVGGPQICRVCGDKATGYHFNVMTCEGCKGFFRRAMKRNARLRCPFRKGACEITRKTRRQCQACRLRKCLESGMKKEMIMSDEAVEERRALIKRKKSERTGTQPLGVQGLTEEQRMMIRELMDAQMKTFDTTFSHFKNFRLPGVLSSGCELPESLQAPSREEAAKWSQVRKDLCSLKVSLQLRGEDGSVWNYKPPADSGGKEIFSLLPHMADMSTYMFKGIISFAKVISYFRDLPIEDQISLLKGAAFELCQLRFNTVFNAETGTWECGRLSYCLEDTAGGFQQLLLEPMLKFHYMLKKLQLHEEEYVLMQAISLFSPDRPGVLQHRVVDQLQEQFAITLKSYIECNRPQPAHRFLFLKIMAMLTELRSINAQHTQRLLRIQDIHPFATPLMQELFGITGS
Chain of Cellular tumor antigen p53 (Homo sapiens) (P04637 whole entry, looked up): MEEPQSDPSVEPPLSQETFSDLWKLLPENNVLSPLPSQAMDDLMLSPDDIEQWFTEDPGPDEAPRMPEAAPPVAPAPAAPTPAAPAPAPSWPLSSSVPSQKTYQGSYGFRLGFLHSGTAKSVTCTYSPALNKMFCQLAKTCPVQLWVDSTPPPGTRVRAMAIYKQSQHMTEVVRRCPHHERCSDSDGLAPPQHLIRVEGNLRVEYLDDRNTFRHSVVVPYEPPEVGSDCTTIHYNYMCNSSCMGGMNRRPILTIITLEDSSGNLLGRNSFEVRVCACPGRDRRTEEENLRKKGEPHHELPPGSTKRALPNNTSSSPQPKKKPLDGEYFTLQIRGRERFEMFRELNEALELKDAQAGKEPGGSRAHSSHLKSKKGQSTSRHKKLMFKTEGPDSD
Chain of Peroxisome proliferator-activated receptor gamma (Homo sapiens) (P37231 whole entry, looked up, the tested form may be a part): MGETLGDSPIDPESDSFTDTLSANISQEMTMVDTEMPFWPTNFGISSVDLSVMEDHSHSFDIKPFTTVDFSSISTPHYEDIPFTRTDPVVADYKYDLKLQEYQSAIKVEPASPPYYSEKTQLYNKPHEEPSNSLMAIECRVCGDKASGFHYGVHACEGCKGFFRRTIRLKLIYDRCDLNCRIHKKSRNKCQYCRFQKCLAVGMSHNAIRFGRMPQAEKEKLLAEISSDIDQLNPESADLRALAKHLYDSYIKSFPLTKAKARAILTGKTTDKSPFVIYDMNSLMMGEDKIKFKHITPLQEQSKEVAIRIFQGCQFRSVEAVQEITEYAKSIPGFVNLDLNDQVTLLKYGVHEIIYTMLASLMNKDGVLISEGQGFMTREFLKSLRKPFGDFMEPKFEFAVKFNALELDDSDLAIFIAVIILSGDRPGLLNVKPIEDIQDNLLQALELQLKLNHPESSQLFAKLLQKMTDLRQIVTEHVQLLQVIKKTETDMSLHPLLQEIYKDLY
Chain of human RAR-related Orphan Receptor beta (RORb), RORB (gene 6096) (Q92753 whole entry, looked up, the tested form may be a part): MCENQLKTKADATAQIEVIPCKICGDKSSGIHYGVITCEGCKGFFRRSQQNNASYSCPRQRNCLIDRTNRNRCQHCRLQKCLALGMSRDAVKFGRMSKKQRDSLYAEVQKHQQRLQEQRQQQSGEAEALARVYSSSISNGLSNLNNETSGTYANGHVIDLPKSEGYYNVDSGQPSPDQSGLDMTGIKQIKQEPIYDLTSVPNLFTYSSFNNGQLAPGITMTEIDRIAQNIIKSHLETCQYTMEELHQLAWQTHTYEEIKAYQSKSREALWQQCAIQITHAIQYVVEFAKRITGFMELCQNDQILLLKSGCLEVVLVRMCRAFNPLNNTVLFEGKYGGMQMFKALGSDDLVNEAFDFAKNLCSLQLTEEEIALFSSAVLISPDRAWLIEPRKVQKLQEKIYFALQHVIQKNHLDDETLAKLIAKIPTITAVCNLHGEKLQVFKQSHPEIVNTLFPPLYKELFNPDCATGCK
Chain of Myc proto-oncogene protein (Homo sapiens) (P01106 whole entry, looked up, the tested form may be a part): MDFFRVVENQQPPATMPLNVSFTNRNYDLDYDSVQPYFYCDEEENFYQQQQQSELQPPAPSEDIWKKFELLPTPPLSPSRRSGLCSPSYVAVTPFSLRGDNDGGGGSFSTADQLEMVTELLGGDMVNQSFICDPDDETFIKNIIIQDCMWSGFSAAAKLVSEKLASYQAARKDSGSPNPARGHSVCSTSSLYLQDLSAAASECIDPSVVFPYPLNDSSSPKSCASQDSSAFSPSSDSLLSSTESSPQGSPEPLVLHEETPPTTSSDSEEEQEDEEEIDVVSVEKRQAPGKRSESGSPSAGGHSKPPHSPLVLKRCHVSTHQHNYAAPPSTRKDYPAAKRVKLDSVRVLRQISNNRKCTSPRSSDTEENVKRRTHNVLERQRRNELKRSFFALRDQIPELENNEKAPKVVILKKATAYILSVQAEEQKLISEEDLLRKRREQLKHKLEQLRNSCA
Chain of human Peroxisome Proliferator-activated Receptor delta (PPARd), PPARD (gene 5467) (Q03181 whole entry, looked up, the tested form may be a part): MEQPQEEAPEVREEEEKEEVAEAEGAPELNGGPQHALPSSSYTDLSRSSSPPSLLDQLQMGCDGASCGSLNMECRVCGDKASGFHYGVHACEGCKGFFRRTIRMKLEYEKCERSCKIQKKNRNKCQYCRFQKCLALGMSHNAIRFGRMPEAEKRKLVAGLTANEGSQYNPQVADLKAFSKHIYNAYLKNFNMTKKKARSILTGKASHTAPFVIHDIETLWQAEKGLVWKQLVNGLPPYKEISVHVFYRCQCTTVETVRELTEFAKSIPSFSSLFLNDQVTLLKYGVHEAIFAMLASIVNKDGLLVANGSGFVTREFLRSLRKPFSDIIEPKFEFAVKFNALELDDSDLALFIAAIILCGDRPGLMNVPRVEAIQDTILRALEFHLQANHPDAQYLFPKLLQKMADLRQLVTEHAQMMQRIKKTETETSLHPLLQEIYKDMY
Chain of Retinoic acid receptor alpha (Homo sapiens) (P10276 whole entry, looked up, the tested form may be a part): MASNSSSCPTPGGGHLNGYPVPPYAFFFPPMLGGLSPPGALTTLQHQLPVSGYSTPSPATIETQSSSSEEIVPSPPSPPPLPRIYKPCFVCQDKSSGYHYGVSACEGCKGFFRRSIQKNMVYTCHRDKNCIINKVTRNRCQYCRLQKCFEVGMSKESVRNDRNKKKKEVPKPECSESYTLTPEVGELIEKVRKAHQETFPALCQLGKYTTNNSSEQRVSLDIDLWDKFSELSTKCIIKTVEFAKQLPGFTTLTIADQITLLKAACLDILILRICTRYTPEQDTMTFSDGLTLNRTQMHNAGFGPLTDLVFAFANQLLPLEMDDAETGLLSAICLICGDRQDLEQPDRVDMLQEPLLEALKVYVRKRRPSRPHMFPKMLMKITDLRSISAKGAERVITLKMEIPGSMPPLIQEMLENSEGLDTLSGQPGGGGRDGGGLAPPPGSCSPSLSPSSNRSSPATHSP
Chain of human Retinoic Acid Receptor beta (RARb), RARB (gene 5915) (P10826 whole entry, looked up, the tested form may be a part): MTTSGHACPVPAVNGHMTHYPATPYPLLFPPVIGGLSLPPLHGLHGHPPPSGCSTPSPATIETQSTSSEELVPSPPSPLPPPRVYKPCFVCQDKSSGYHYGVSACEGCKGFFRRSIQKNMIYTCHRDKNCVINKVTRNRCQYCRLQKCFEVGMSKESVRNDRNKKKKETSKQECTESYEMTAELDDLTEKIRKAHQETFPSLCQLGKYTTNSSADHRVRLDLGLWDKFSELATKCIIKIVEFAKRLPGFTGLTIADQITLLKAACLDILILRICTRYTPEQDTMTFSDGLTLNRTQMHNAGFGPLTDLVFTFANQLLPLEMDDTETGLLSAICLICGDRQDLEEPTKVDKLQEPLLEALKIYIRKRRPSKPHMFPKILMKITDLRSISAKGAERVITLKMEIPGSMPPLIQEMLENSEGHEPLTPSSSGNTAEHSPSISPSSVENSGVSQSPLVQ
Chain of human Peroxisome Proliferator-activated Receptor alpha (PPARa), PPARA (gene 5465) (Q07869 whole entry, looked up): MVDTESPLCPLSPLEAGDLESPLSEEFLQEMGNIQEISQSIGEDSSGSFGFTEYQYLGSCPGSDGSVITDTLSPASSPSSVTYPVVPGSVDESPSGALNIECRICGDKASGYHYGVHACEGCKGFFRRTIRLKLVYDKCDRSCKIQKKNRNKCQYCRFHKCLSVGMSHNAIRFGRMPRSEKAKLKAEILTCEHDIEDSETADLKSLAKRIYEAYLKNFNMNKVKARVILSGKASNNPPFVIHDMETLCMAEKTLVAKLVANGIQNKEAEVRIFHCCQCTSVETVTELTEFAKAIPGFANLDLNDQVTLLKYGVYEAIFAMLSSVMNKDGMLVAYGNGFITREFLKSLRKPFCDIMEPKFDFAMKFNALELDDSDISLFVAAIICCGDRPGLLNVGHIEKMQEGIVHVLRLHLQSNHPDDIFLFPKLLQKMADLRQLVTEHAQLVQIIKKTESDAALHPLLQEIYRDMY

In the case of `C[C@]12CC[C@@H](O)C[C@@H]1CC[C@@H]1[C@@H]2CC[C@]2(C)C(=O)CC[C@@H]12`, the result in experiment [1], in experiment [2], in experiment [3], in experiment [4], in [5] and in experiment [6] was inactive. In addition, the result in experiment [7], in [8], in experiment [9], in experiment [10], in experiment [11] and in experiment [12] was inactive. Besides, the molecule was classed as inactive in experiment [13], in experiment [14], in experiment [15], in [16] and in [17].
Regarding `OC(Cc1ccccc1Cl)(Cn1[nH]cnc1=S)C1(Cl)CC1` (centres undefined), the call in experiment [1], in experiment [2], in experiment [3], in [4], in [6] and in experiment [8] was inactive. Further, the molecule was called inactive in experiment [18], in experiment [11], in experiment [16] and in [17]. For the same molecule, the AC50 is 75.7 µM (active) in experiment [5]; 20 µM (active) in [7]; 20 µM (active) in experiment [9]; 30.7 µM (active) in [14]; 59.8 µM (active) in experiment [19].
Take `C=CC(F)(C(F)(F)F)C(F)(F)C(F)(F)F` (centres undefined): the outcome in [1], in experiment [2], in experiment [3], in [4], in experiment [5] and in experiment [13] was inactive. Besides, the call in experiment [19] and in experiment [16] was inactive.
`CCOP(=S)(OCC)OP(=S)(OCC)OCC`: the molecule was classed as inactive in experiment [1], in experiment [2], in [20], in experiment [4], in experiment [5] and in experiment [6]. In addition, the molecule was classed as inactive in experiment [18] and in experiment [17]. Also, the AC50 in [7] is 34 µM (active); in experiment [8], 31.9 µM (active); in experiment [9], 35.6 µM (active); in [11], 36.8 µM (active); in experiment [14], 31.6 µM (active); in experiment [19], 25.8 µM (active). Further, the AC50 in experiment [15] is 940 nM (active).
For `C1CN2CCN1CC2`, the outcome in experiment [1], in experiment [2], in experiment [3], in [20], in experiment [4] and in [12] was inactive. Further, the result in [19], in experiment [15] and in [17] was inactive.

These data come from PubChem BioAssay (EPA / NIEHS).
